# HT1080NT lethal = qHTS for induction of synthetic lethality in tumor cells producing 2HG: qHTS for the HT-1080-NT fibrosarcoma cell line; HT-1080-NT fibrosarcoma viability, CellTiter-Glo ATP luminescence, 48 h; Potency, µM (highest dose often 46.1 µM), inactives show at the highest dose activity, negative = less viability, actives largely listed as cytotoxic; 1.6% of 360,000 active; AID 686970, 2013;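 note: NT is the 2HG producing partner of a matched IDH1 knockdown line; 0% = DMSO-treated cells and -100% = media-only wells without cells; nearly all actives have a fitted effect of over 55% in size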
#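 Read-out is CellTiter-Glo luminescence after 10 minutes at room temperature, following 48 hours' compound treatment of HT-1080-NT cells (750 cells/well, RPMI, 5% FBS, 37 degrees C).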
# KB-3-1 cytotox = qHTS assay for MDR1-selective chemotherapeutics: Primary screen using the parental adenocarcinoma cell KB-3-1. KB-3-1 viability, CellTiter-Glo ATP luminescence, 72 h. Potency, µM (highest dose often 46.1 µM), actives largely listed as cytotoxic. 1.4% of 400,000 active. AID 1347075, 2019; note: nearly all actives have a fitted effect of over 60% in size
#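 Viability of parental KB-3-1 cells, measured by CellTiter-Glo luminescence, followed a 72 h incubation at 37 °C with pinned compounds in phenol-red-free DMEM containing 10% FBS.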
# TDP1 cell CPT = qHTS for Inhibitors of human tyrosyl-DNA phosphodiesterase 1 (TDP1): qHTS in cells in presence of CPT; chicken DT40 Tdp1-/-;hTDP1 cells + 20 nM CPT, ATP luminescence, 48 h; Potency, µM (titrated, usually from 46.2 µM), without a hit: at the highest dose activity change, negative = growth inhibition, hits mostly inhibitors; 12% of 420,000 active; note: nearly all actives have a fitted effect of over 55% in size
#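 Chicken DT40 Tdp1-/- cells stably complemented with human TDP1 were seeded at 400 cells/well in medium containing 20 nM camptothecin, exposed to pin-transferred compounds, and grown at 37 °C for at least 48 hr. Viability was read as ATP luminescence.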
# TDP1 cell noCPT = qHTS for Inhibitors of human tyrosyl-DNA phosphodiesterase 1 (TDP1): qHTS in cells in absence of CPT | Potency, µM (highest dose often 46.2 µM), without a hit: at the highest dose activity change, negative = growth inhibition, most hits filed as inhibitors | 15% of 420,000 active | DT40 Tdp1-/- hTDP1 cells, no CPT, ATP luminescence, 48 h | AID 686978, 2013; note: nearly all actives have a fitted effect of over 55% in size
#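 A cellular qHTS used chicken DT40 cells lacking endogenous Tdp1 but carrying stably transfected human TDP1. Compounds were applied without camptothecin, and cell growth kinetics were judged by ATP-dependent luminescence after ≥48 hr.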
# KB-V1 MDR tox = qHTS assay for MDR1-selective chemotherapeutics: Primary screen using the drug-selected MDR subline cells KB-V1; KB-V1 MDR cells viability, CellTiter-Glo, 72 h; Potency, µM (doses to about 46.1 µM), most hits filed as cytotoxic; 3.4% of 400,000 active; note: nearly all actives have a fitted effect of over 60% in size
#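 Drug-selected KB-V1 cells, grown in DMEM lacking phenol red with 10% FBS, receive compound titrations; after three days at 37 degrees C, surviving cell ATP is quantified by CellTiter-Glo luminescence and responses normalized and curve-fitted.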
# HT1080 IDH1KD tx = qHTS for induction of synthetic lethality in tumor cells producing 2HG: qHTS for the HT-1080-IDH1KD cell line | HT-1080 IDH1 knockdown viability, ATP luminescence, 48 h | Potency, µM (series often up to 46.1 µM), without a hit: at the top dose activity, negative = toxicity, actives largely listed as cytotoxic | 2% of 360,000 active | AID 686971, 2013;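 note: 0% = DMSO wells and -100% = cell-free medium wells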
#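 IDH1KD HT-1080 cells, 750/well, RPMI + 5% FBS; compound pinned after 2 h settling; 48 h, 37 °C; CellTiter-Glo luminescence; % activity normalised to DMSO and no-cell wells; curves fitted, classed by r2 and efficacy.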
# * hit, by the source's call; i = inactive; ? = inconclusive; · = no result given; [ ] = remark or other dose. An excerpt weighted towards active compounds, which were near 19% of everything screened. Calls come from the whole dose curve; as a rule, active = well fitted curve in the direction sought with a large enough effect; inconclusive = small, poorly fitted or top-dose-only effect, or another doubt; inactive = no such curve, though single readings can be large; an effect the other way counts as inactive or inconclusive. Unless noted, % is set by controls: 0 for no effect and ±100 for the full control effect; potency is the fitted concentration of half-maximal effect.
SMILES,HT1080NT lethal,KB-3-1 cytotox,TDP1 cell CPT,TDP1 cell noCPT,KB-V1 MDR tox,HT1080 IDH1KD tx
Cc1ccc(CNC(=O)CCCC(=O)c2ccccc2)cc1,1.5%,i,7.6%,-12.2%,i,19.8%
C[C@@H]1CN([C@H](C)CO)C(=O)c2cc(NC(=O)C3CCCCC3)ccc2O[C@@H]1CN(C)Cc1ccc(C(F)(F)F)cc1,-27.4%,?,?,?,i,-17.5%
COc1ccc(CNC(=S)Nc2ccc(Br)cc2)cc1,-11.4%,i,?,18.4µM*,i,-10.9%
COc1cccc(/C=N/NC(=O)CNC(=O)c2ccco2)c1O,-12.8%,i,6.51µM*,8.2µM*,?,-19.5%
CC(=O)NC12CC3CC(C1)CC(C(=O)N1CCN(S(=O)(=O)c4cccc([N+](=O)[O-])c4)CC1)(C3)C2,4.6%,i,?,-1.7%,i,16.6%
CCOCCCn1c(=N)c(S(=O)(=O)c2ccc(C)cc2)cc2c(=O)n3ccccc3nc21,·,i,·,·,?,·
COc1ccc(S(=O)(=O)N2CCCCCC2)cc1C(=O)N(C)Cc1ccc(Cl)cc1Cl,?,?,?,?,i,?
COc1cc2c(cc1NC(=O)CN(C)Cc1cccc(OC)c1OC)oc1ccccc12,-2.8%,i,20.6µM*,13µM*,?,-28.1%
Cc1noc(C)c1S(=O)(=O)N1CCCCC1c1cc(C(=O)Nc2cccc3c2CCCC3)no1 (stereo not drawn),12.1%,i,?,20.6µM*,i,8.7%
Cc1ccc(/C=N/NC(=O)CNC(=O)COc2ccccc2)cc1,?,i,8.0%,-6.7%,i,27.0%
CC(=O)Nc1ccc(C(=O)N2CCCC(c3cc(C(=O)Nc4ccccc4Cl)no3)C2)cc1 (stereo not drawn),?,i,?,?,i,17.6%
CC(C)(C)c1ccc(S(=O)(=O)NC(=O)C2(C)CCN2C(=O)CC2CCCCC2)cc1 (stereo not drawn),-5.1%,i,-13.0%,-5.5%,?,3.6%
COc1cc(/C=N/NC(=O)c2ccc(NC(=O)C3CCCCC3)cc2)ccc1O,?,i,2.7%,-10.9%,i,11.6µM*
Cc1cc(NC(=O)CC2Oc3ccccc3NC2=O)ccc1Br (stereo not drawn),-14.3%,i,-2.8%,?,i,-11.3%
O=c1c(-c2cccc(F)c2)nc2cncnc2n1Cc1ccc(F)cc1,·,·,14.3%,-2.2%,·,·
O=C(NCCN1CCN(Cc2ccccc2Cl)CC1)Nc1ccccc1,2.2%,i,?,-8.9%,i,-13.0%
COCCCNC(=S)N1CCN(c2nc(C)nc3sc4c(c23)CCCC4)CC1,?,?,16.4µM*,?,?,-15.7%
CCN(CC)S(=O)(=O)c1ccc(Cl)c(C(=O)Nc2ccc(Cl)cc2[N+](=O)[O-])c1,-2.9%,i,5.8µM*,4.61µM*,4.11µM*,0.2%
C/C(=N\Nc1ccc(Cl)cc1)c1c(O)cc(C)oc1=O,?,i,-2.5%,-9.3%,i,23.1µM*
COc1cccc(CNS(=O)(=O)c2cc(CN3C(=O)c4cccnc4C3=O)ccc2OC)c1,-0.8%,i,-0.6%,0.4%,i,0.0%
S=C(Nc1ccc(Cl)c(Cl)c1)NN1CCOCC1,-0.1%,i,-0.9%,-10.1%,i,-0.6%
CC(=O)c1c(C)[nH]c2ccc(OCC(O)CNCCc3ccccc3)cc12 (stereo not drawn),·,?,?,15.8µM*,?,·
COc1ccc(CCNC(=O)c2ccc3c(c2)N(Cc2c(F)cccc2Cl)C(=O)CS3)cc1OC,·,i,8.2µM*,9.2µM*,i,·
CCCS(=O)(=O)c1nnnn1-c1cccc(OC)c1,10µM*,i,3.66µM*,5.17µM*,i,6.31µM*
Cc1csc(N(C(=O)Cc2ccccc2F)c2ccccc2)n1,-17.2%,i,?,23.1µM*,i,-5.8%
SMILES,HT1080NT lethal,KB-3-1 cytotox,TDP1 cell CPT,TDP1 cell noCPT,KB-V1 MDR tox,HT1080 IDH1KD tx
O=C(Nc1cccc2c1CCCC2)c1cc(C2CCCCN2S(=O)(=O)c2cccs2)on1 (stereo not drawn),-1.0%,i,16.4µM*,23.1µM*,i,0.4%
COc1ccc(S(=O)(=O)N(CC(=O)Nc2ccc(S(=O)(=O)N3CCOCC3)cc2)Cc2ccc(F)cc2)cc1,-11.4%,i,20.6µM*,14.6µM*,?,-12.9%
CSCCC(NC(=O)c1ccccc1)C(=O)N1CCN(C(=O)c2ccccc2)CC1 (stereo not drawn),-2.7%[9.24 µM],i,-23.8%,0.9%,i,-2.5%
Nc1ccn([C@@H]2O[C@H](C(=O)Nc3ccc(Oc4ccccc4)nc3)[C@@H](O)[C@H]2O)c(=O)n1,7.3%,i,-4.3%,11.6%,i,3.2%
OC(CN1CCN(Cc2ccccc2)CC1)c1ccccc1 (stereo not drawn),-6.5%,i,8.3%,-16.4%,i,-0.2%
Cc1cc(OCc2cc(C(=O)N(C)C(C)c3ccccn3)no2)cc(C)c1Cl (stereo not drawn),-21.3%,i,18.4µM*,?,?,-13.4%
O=C(O)c1ccc(CP(=O)(c2ccccc2)c2ccccc2)cc1,8.7%,i,-1.7%,-1.0%,i,3.7%
C(=C\c1nnc2c3ccccc3ncn12)/c1ccccc1,?,11.6µM*,5.17µM*,4.61µM*,5.17µM*,5.8µM*
CC(=O)c1c(N2CCN(c3ccc(F)cc3)CC2)nc(=S)n(Cc2ccccc2)c1C,-18.2%,23.1µM*,?,?,?,-25.4%
Cc1cc(NC(=O)c2ccc(NC(=O)C(C)Oc3ccccc3)cc2)no1 (stereo not drawn),-23.1%,i,-24.3%,-28.7%,i,7.6%[9.24 µM]
